# Results published in PubChem BioAssay AID686979 (National Center for Advancing Translational Sciences (NCATS), 2013).
# About 50,000 (12%) of roughly 420,000 compounds were called active. Inconclusive results (about 26%) are left out. Calls follow the shape of the dose curve; as a rule, active = well fitted inhibition curve with a large enough effect; inconclusive = small, poorly fitted or top-dose-only effect; inactive = flat fitted curve, though single readings scatter. This excerpt belongs to a sample that is enriched for actives.
# Experiment: qHTS for Inhibitors of human tyrosyl-DNA phosphodiesterase 1 (TDP1): qHTS in cells in presence of CPT; also: nearly all actives have a fitted effect of over 55% in size
# Details: chicken DT40 Tdp1-/-;hTDP1 cells + 20 nM CPT, ATP luminescence, 48 h; series mostly up to 46.2 µM; activity change, negative = growth inhibition: at the top concentration
# Procedure, shortened: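 Chicken DT40 Tdp1-/- cells complemented with human TDP1, 400 cells/well, exposed to compounds plus 20 nM camptothecin for at least 48 h at 37 C; viability read as ATP content by CellTiter-Glo luminescence.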
# % is scaled to controls: 0 for no effect and ±100 for the full control effect; potency is read from the fitted curve at half-maximal effect.
SMILES,"activity change, negative = growth inhibition",Potency
CN(C)CCCN=Cc1c(O)n(Cc2ccco2)c(=O)[nH]c1=O,-9.19% (inactive),–
COc1cc(Cl)ccc1Nc1ncc(C(=O)N2CCN(c3ccccc3OC)CC2)c2ccccc12,–,14.6 µM (active)
COC(=O)C1=C(c2c(C)noc2C)C[C@@H]2CC[C@H]1N2C(=O)NCc1ccc2c(c1)OCO2,-0.834% (inactive),–
C/C(=C\C=C/[C@@H](C)C(=O)O)[C@H]1CN[C@H](C(=O)O)[C@@H]1CC(=O)O,-0.395% (inactive),–
CNP1(NC)=Nc2nn(-c3ccccc3)c(N)c2C(c2ccccc2)=N1,-13.9% (inactive),–
COC12CC[C@@]3(C[C@@H]1C(C)(O)C(C)(C)C)[C@H]1Cc4ccc(O)c5c4[C@@]3(CCN1CC1CC1)[C@H]2O5 (stereo partly specified),–,24.1 µM (active)
OCC#CC[N+]1(CC#Cc2ccccc2)CCCC1,-6.84% (inactive),–
CN1C2CC3CC1C(O3)C2O (stereo unspecified),-2.66% (inactive),–
c1cc2c(c(NC3=NCCCS3)c1)CCCC2,-5.68% (inactive),–
O=C(Cc1ccc(Cl)cc1)NCCN1CCN(C(=O)Cc2ccc(Cl)cc2)CC1,-25.6% (inactive),–
Cc1nc2ccccn2c1P(=S)(N1CCCCC1)N1CCCCC1,–,20.6 µM (active)
CC(=O)c1ccc(OC(NC(=O)Cc2ccccc2)C(Cl)(Cl)Cl)cc1 (stereo unspecified),-22.9% (inactive),–
O=c1[nH]c2ccccc2n1C1CCN(C(c2ccnc3ccccc23)c2nnnn2Cc2ccccc2)CC1 (stereo unspecified),–,20.6 µM (active)
c1cc2c(cc1CCNC1CCCCCC1)OCO2,-19.6% (inactive),–
CCOc1ccc(C2SCC(=O)Nc3c2c(C)nn3C2CCOC(C)(C)C2)cc1 (stereo unspecified),-14.3% (inactive),–
Cc1cc(N2C(=O)C3CCCN3C2c2ccc(Cl)c(Cl)c2)no1 (stereo unspecified),6.24% (inactive),–
CC(=O)c1c(O)c(C)c(O)c(Cc2c(O)c3c(c(C(=O)/C=C/c4ccccc4)c2O)OC(C)(C)C=C3)c1O,–,29.9 µM (active)
COc1ccc(C)cc1N(CC(=O)N1CCC(C)CC1)S(=O)(=O)c1ccc(C)cc1,–,18.4 µM (active)
CN1CCN(Cc2ccccc2C(F)(F)F)CC1,-1.55% (inactive),–
Fc1ccc(C(OCCN2CCN(C/C=C\c3ccccc3)CC2)c2ccc(F)cc2)cc1,–,5.31 µM (active)
COC(=O)COc1cc(C)cc2oc(=O)c3c(c12)CCCC3,-6.26% (inactive),–
CC1=CC(=Cc2sc3ccccc3[n+]2C)C=C(C)O1,–,0.164 µM (active)

SMILES,"activity change, negative = growth inhibition",Potency
CC1(C)C(c2ccccc2)=NC(c2cccnc2)=[N+]1[O-],-18.6% (inactive),–
CCCC(C)n1[nH]c(=O)c2c1NC(=O)CSC2c1ccc(OC)c(OC)c1 (stereo unspecified),-9.47% (inactive),–
O=C(N/N=C/c1ccc([N+](=O)[O-])o1)c1cc([N+](=O)[O-])cc([N+](=O)[O-])c1O,-39.1% (inactive),–
CNC(=O)O/N=C(\N)Cc1csc2ccc(Cl)cc12,–,16.4 µM (active)
CCOCCCNC(=O)c1c(NC(=O)c2nc(SC)ncc2Cl)sc2c1CCCC2,–,6.51 µM (active)
COc1cccc(OC)c1C(=O)NC(=S)N1C[C@H]2C[C@H](C1)c1cccc(=O)n1C2,29.1% (inactive),–
Cc1cccc(Cn2cccc(C(=O)Nc3ccc4c(c3)OCCO4)c2=O)c1,–,9.2 µM (active)
c1ccc(CC2CCCCN2)cc1 (stereo unspecified),12.3% (inactive),–
CCOP(=S)(OCC)C(O)CCCCCn1c(=O)c(F)cn(C2CCCO2)c1=O (stereo unspecified),-1.03% (inactive),–
CCCCC(=O)N/N=C/c1c(O)n(CC)c(=S)n(CC)c1=O,–,18.4 µM (active)
CSc1nc2ccc(C)cc2c(=O)n1-c1cccnc1,-17.6% (inactive),–
CC(C)n1c(=O)c(C=Nc2ccc(Br)cc2)c(O)n(Cc2ccco2)c1=O,-10.9% (inactive),–
O=c1oc2ccccc2c(O)c1C(c1ccccc1O)c1c(O)c2ccccc2oc1=O,8.57% [at 9.04 µM] (inactive),–
Cc1nc2ccc(N3CCN(C)CC3)cc2nc1C,25.9% (inactive),–
c1ccc2sc(N3CCNCC3)nc2c1,20.1% (inactive),–
CCc1nnc(NS(=O)(=O)c2ccc(N=Cc3c(O)n(-c4ccccc4)c(=O)[nH]c3=O)cc2)s1,-0.935% (inactive),–
CCOC(=O)CC(SP1(=S)OCC2(CCCCO2)C(C2CCCCO2)O1)C(=O)OCC (stereo unspecified),-21.8% (inactive),–
CCOC(=O)[C@]12Cc3ccccc3[C@H]1N(C1CCCCC1)C(=O)c1cc(OC)ccc12,–,2.91 µM (active)
N#CC(C#N)=Cc1cc(O)c(O)c([N+](=O)[O-])c1,-3.8% (inactive),–
CNC(=O)O/N=C(\N)Cc1csc2ccccc12,-3.18% (inactive),–
COCCCNC(=O)CC1C[C@H](C(=O)N2CCCCC2)[C@@]2(CCc3ccccc3)c3[nH]c4ccccc4c3CCN2C1=O (stereo partly specified),–,23.1 µM (active)
CN1CCC(OC(=O)c2cccc(F)c2)CC1,-5.62% (inactive),–

SMILES,"activity change, negative = growth inhibition",Potency
O=C(/C=C/c1cccs1)c1cc(Cl)ccc1OC(=O)N1CCOCC1,–,16.4 µM (active)
O=C(N/N=C/c1c(O)n(C2CC2)c(=S)[nH]c1=O)c1ccccc1Cl,13.4% (inactive),–
NC(=O)Cn1cc(C(=O)c2ccccc2F)c2ccccc21,-3.53% (inactive),–
COc1ccc(C2Oc3c(I)c(OC)cc(OC)c3CC2O)cc1OC (stereo unspecified),-8.1% (inactive),–
CC(CC(C#N)(c1ccccc1)c1ccccc1)N1CCCCC1 (stereo unspecified),14.4% (inactive),–
CCOC(=O)C(O)(c1ccc(NC(=O)c2ccco2)c(OC)c1)C(F)(F)F (stereo unspecified),-27.8% (inactive),–
CCOC(=O)C(O)(c1ccc(N=Cc2ccccc2O)c(C)c1)C(F)(F)F (stereo unspecified),-6.07% (inactive),–
Nc1ccc([N+](=O)[O-])cc1,–,inactive
O=C1/C(=C\c2ccc3c(c2)OCO3)N2CCC1CC2,-25.1% (inactive),–
O=C(Cc1ccccc1[N+](=O)[O-])N1CCN(Cc2ccc3c(c2)OCO3)CC1,-19.9% (inactive),–
CCOC(=O)CC1=C(C(=O)OCC)C2(C(=O)N1)C(C(=O)OC)=C(N)Oc1ccccc12 (stereo unspecified),-3.36% (inactive),–
O=c1c2ccccc2nc(CBr)n1-c1ccc(Cl)cc1,-28.4% (inactive),–
O=c1[nH]c(=O)n(CCc2ccccc2)c(O)c1/C=N/N1CCOCC1,16.1% (inactive),–
CC(C)c1c(CN(C)C(C)Cc2ccccc2)n(C)n(-c2ccccc2)c1=O (stereo unspecified),18.3% [at 21.1 µM] (inactive),–
Cc1cc(C(=O)OCC(=O)Nc2c(F)cccc2F)c(C)n1C1CC1,1.17% (inactive),–
CC(C)CN1CCN(Cc2ccccc2C(F)(F)F)CC1CCO (stereo unspecified),-12.4% (inactive),–
COc1ccc(Br)cc1CNCCc1cccc(Cl)c1,–,18.4 µM (active)
Cc1nn(Cc2ccccc2Cl)c(Cl)c1C(=O)OC(C(=O)NC(N)=O)C(C)C (stereo unspecified),-2.59% (inactive),–
O=C1NC(=O)C(CCOc2ccccc2)(CCc2ccccc2)C(=O)N1,-7.38% (inactive),–
CCN1c2nc3c(C)cccn3c(=O)c2CC2(C(=O)N(C)C(=O)N(C)C2=O)C1C (stereo unspecified),0.865% (inactive),–
O=c1[nH]c(=O)n(Cc2ccccc2)c(O)c1/C=N/Nc1c(F)c(F)c(F)c(F)c1F,-13.6% (inactive),–
CC1(C)OC[C@@H](COC(=O)CCc2ccc(OC[C@@H](O)CNCCNC(=O)N3CCOCC3)cc2)O1,4.8% (inactive),–
